Sampled rows, rich in hits. Any-hit rate of the full collection: about 7.3%.
HEK293 tox = Cytotoxic Profiling in HEK 293 Cell Line of Diverse Libraries Using Quantitative High-Throughput Screening. HEK 293 viability, ATP luminescence (CellTiter-Glo), 48-72 h. Potency, µM (titrated, usually from 115 µM), for inactives: at the top dose activity change, negative = cytotoxicity, actives largely listed as inhibitors. hit rate 6.6% among 94,000. AID 1345083, 2018; also: potency is read from the fitted curve at half-maximal effect; nearly all actives have a fitted effect of over 60% in size
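HEK 293 seeded at 250 cells/well receive compound via pintool. After 48 or 72 hr at 37 degree Celsius, 5% CO2 and 95% humidity, CellTiter-Glo is dispensed and luminescence read following 10 min at room temperature.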
Luciferase inh = Firefly luciferase inhibition profiling of diverse chemical library using quantitative high-throughput screening | AID 1347043, 2019 | Potency, µM (doses to about 115 µM), most hits filed as inhibitors | Luciferin 4-monooxygenase (Photinus pyralis), P08659 | hit rate 2.5% among 76,000 | purified P. pyralis luciferase, luminescence, biochemical; also: potency is read from the fitted curve at half-maximal effect; nearly all actives have a fitted effect of over 65% in size
Target sequence (P08659 whole entry, looked up): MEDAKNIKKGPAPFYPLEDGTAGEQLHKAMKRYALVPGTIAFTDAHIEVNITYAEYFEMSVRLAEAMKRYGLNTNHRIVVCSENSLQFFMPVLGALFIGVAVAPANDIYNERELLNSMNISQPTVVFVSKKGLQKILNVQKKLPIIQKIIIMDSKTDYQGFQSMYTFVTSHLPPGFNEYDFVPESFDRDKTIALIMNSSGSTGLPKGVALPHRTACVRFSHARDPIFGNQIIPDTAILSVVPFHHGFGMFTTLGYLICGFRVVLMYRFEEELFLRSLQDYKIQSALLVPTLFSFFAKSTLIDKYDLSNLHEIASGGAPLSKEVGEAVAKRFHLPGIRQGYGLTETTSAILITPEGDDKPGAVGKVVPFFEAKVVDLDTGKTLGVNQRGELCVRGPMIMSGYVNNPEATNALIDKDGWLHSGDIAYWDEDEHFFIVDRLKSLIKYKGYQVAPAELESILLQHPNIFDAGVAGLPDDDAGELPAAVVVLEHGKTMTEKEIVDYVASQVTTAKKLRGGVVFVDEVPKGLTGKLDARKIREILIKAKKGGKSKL
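FLuc 10nM, D-luciferin 10uM, ATP 10uM, Mg acetate 10mM, Tris acetate pH 7.5, Tween/BSA; cpd qHTS; enzyme added last; CCD luminescence.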
IP6K1 inh = Primary qHTS assay for small molecule inhibitors of Inositol hexaphosphate kinase 1 (IP6K1). AID 1645851, 2021. IP6K1 kinase, ADP-Glo luminescence, 2 h; hits give low values. Inositol hexakisphosphate kinase 1 (Homo sapiens), Q92551. hit rate 0.81% among 140,000. activity change, % (series mostly up to about 58 µM); in the data active = activity change below about -25%
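ADP-Glo luminescence measures ADP made by human IP6K1 during a 2 h RT reaction with ATP/IP6 (mix at 1.3 mM/130 uM); top library doses 57.5 and 19.1 uM final.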
SNCA expr inh = Primary qHTS assay for inhibitors of alpha-synuclein gene (SNCA) expression; HEK-293 SNCA-luciferase knock-in, luminescence, 24 h; Potency, µM (series often up to 57.2 µM), without a hit: at the top dose activity change, negative = inhibition, most hits filed as inhibitors; hit rate 0.17% among 140,000;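 also: potency is read from the fitted curve at half-maximal effect; plate controls were DMSO cells for no effect and cell-free wells for full effect; nearly all actives have a fitted effect of over 45% in size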
3T3 cytotox = Cytotoxic Profiling in NIH 3T3 Cell Line of Diverse Libraries Using Quantitative High-Throughput Screening | Potency, µM (doses to about 96.7 µM), for inactives: at the highest dose activity change, negative = cytotoxicity, most hits filed as inhibitors | NIH 3T3 viability, CellTiter-Glo ATP luminescence, 48-72 h | hit rate 4.3% among 94,000; also: potency is read from the fitted curve at half-maximal effect; nearly all actives have a fitted effect of over 55% in size
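Viability of NIH 3T3 cells after 48 or 72 hr compound treatment at 37 °C was assessed by CellTiter-Glo, with luminescence imaged following a 10 min room-temperature step.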
HEK293 viab = GF-AFC viability counterscreen for inhibitors of alpha-synuclein gene (SNCA) expression | HEK-293-SNCA-luc viability, GF-AFC fluorescence, 24 h | Potency, µM (highest dose often 57.1 µM), for inactives: top-dose activity change, negative = cytotoxicity, most hits filed as cytotoxic | hit rate 0.12% among 150,000 | AID 1671193, 2021;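 also: potency is read from the fitted curve at half-maximal effect; 0% = DMSO-treated cells and -100% = medium-only wells without cells; nearly all actives have a fitted effect of over 30% in size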
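Cytotoxicity counterscreen: after 24 h compound treatment of genome-edited SNCA-luciferase HEK-293 cells, live-cell protease substrate GF-AFC read by fluorescence after 30 min; activity scaled between DMSO (0%) and medium-only (-100%), curves Hill-fitted.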
* = called active by the depositor; i = inactive; ? = inconclusive; / = no result shown; [ ] = another dose, or the depositor's remark. Unless noted, calls follow the shape of the dose curve; as a rule, active = well fitted curve in the direction sought with a large enough effect; inconclusive = small, poorly fitted or top-dose-only effect, or another doubt; inactive = no such curve, though single readings can be large; an effect the other way counts as inactive or inconclusive. Unless noted, % is scaled to controls: 0 for no effect and ±100 for the full control effect.

SMILES	HEK293 tox	Luciferase inh	IP6K1 inh	SNCA expr inh	3T3 cytotox	HEK293 viab
Fc1ccc(CNC2(Cc3cc(-c4ccccc4)on3)COC2)cc1	89.1µM*	i	9.3	-0.5%[87.6 µM]	-13.7%[174 µM]	-18.3%[87.6 µM]
Cc1ccc(-c2nnc3ccc(NCCc4ccccc4)nn23)nc1	56.2µM*	i	-14.1	-6.6%[87.6 µM]	44.7µM*	-2.6%[87.6 µM]
Cc1cc(C)cc(-c2ccccc2C=O)c1	?	/	2.6	-18.1%[87.6 µM]	?	-2.5%[87.6 µM]
CC(=O)N1CC2(CCN(C(=O)c3ccc(Cl)cc3)CC2)Cc2ccccc21	?	/	27.7	?	10µM*	?
COCCn1c(=O)c(C(=O)NCCc2ccc(F)cc2)nc2cccnc21	0.2%	/	9.0	16.4%	-17.5%	5.9%
CC(C)Oc1ccc(C(=O)NC2CCN(c3cnn(CC4CC4)c(=O)c3)CC2)cc1	?	i	2.2	-4.1%	?	-18.6%
CNCC(=O)N1CCCC(c2cc(N3CCOCC3)nc(C)n2)C1 (configuration not stated)	-1.9%	i	0.3	8.0%	i	-6.3%
Cc1nn2c(c1-c1ccccc1OCc1ccccc1)N(C(=O)CCc1cccnc1)CCC2	?	i	13.3	-6.0%	?	-23.9%
COCCNc1ccc2nnc(-c3ccc(C)cn3)n2n1	-3.9%[230 µM]	i	-17.8	-15.0%[87.6 µM]	112µM*	2.2%[87.6 µM]
COc1ccc(-c2cc3c(=O)n(CCNC(=O)c4ccccc4C)ccn3n2)cc1	?	10µM*	-3.0	63.3%	-20.7%	-24.7%
CN(C)C(=O)c1cc(-c2ccc(Cl)cc2Cl)nc2c1cnn2C	-26.7%	/	-12.1	-11.5%	-27.8%	-4.1%
O=C(NCC1CCCO1)c1csc(N2CCN(c3ccc(Cl)cc3)CC2)n1 (configuration not stated)	35.5µM*	i	-5.4	?	?	?
COc1ccccc1-c1[nH]nc2ncc(-c3cnn(C)c3)nc12	35.5µM*	i	3.0	?	?	-15.8%[87.6 µM]
O=C([C@@H]1C[C@H](c2ccc(F)cc2)N(Cc2ccccc2Cl)C1)N1CCN(CCO)CC1	?	i	10.1	-17.0%	?	-8.7%
Cc1cccc(C(=O)N2CCC3(CC2)CC(Cc2ccc(F)cc2)CCO3)c1 (configuration not stated)	44.7µM*	i	-3.4	-7.6%	?	-6.5%
O=S(=O)(N[C@H]1[C@H](O)[C@H](O)C[C@@H]1c1ccc(C(F)(F)F)nc1)c1ccc(Cl)cc1	-20.5%	i	7.8	-5.2%	-25.0%	4.3%
Cc1cccc(NC(=O)N2C[C@@H](F)C[C@H]2C(=O)N2CCc3ccccc3C2)c1	-6.2%	?	1.4	44.3%	-9.8%	?
c1ccc(-c2cc3c(cn2)NCCN(CC2CC2)C3)cc1	-25.8%[230 µM]	?	-6.7	78.4%[87.6 µM]	?	-24.3%[87.6 µM]
Cn1ncc2c(C(=O)NCC3CCCCC3)cc(-c3ccccc3C(F)(F)F)nc21	-27.2%	/	-4.1	/	?	/
Cc1ccc(Nc2ccnc(N3CCC(C(=O)Nc4ccccc4Cl)CC3)n2)cc1	?	/	8.2	1.7%	39.8µM*	-7.2%[12.5 µM]
O=C(c1cccc(Cl)c1)N1CCC(n2cc(-c3nc(-c4ccccc4)no3)nn2)C1 (configuration not stated)	39.8µM*	?	-13.1	-26.2%	?	?
Cc1ccc(C2c3[nH]c4ccccc4c3CCN2C(=O)CCc2ccccc2)cc1 (configuration not stated)	/	/	8.2	-21.2%	/	-26.4%
CCc1nn(-c2ccccc2)c(Oc2cccc(C)c2)c1CCC(=O)N1CCOCC1	39.8µM*	i	24.0	?	?	-23.8%
Cc1ccc2c(n1)N(C)[C@H](CO)CCN(Cc1ccc(OC(F)(F)F)cc1)C2	79.4µM*	i	-7.6	2.2%[87.6 µM]	?	2.2%[87.6 µM]
CCOCCn1cc(C2CCN(S(=O)(=O)c3cccc(Cl)c3C)CC2)c2ccccc21	?	i	4.1	-1.0%	-24.9%	7.5%
SMILES	HEK293 tox	Luciferase inh	IP6K1 inh	SNCA expr inh	3T3 cytotox	HEK293 viab
O=C(Cc1c[nH]c2ncc(-c3cccnc3)cc12)Nc1ccc(C(F)(F)F)cc1	?	i	-9.2	?	?	-22.3%[87.6 µM]
CN(Cc1ccccc1)C(=O)C[C@@H]1CCNC[C@@H]1Cc1cc(-c2ccc(F)cc2)on1	35.5µM*	i	1.2	-19.7%[87.6 µM]	31.6µM*	-9.2%[87.6 µM]
COC(=O)c1cccc(NC(=S)N[C@H]2CO[C@H]3[C@@H]2OC[C@H]3OC(=O)Nc2cccc(C(F)(F)F)c2)c1	44.7µM*	i	3.9	-11.2%	?	-6.1%
COc1ccc2nc3n(c2c1)[C@@H](CNS(=O)(=O)Cc1ccccc1)COC3	?	i	-20.3	4.1%[87.6 µM]	89.1µM*	-29.7%[87.6 µM]
Cc1cccc(C)c1Oc1ncccc1CNC(=O)c1[nH]ncc1Cl	?	i	6.6	-24.5%	?	-2.9%
CC1(C)C(=O)N(CCOc2ccccc2)[C@H]2CN(c3cccc(C(F)(F)F)c3)C[C@@H]2[S+]1(=O)[O-]	17.8µM*	i	11.8	2.9%	11.2µM*	-3.6%
COC(=O)C(=O)N[C@H]1C[C@@H](Cc2cc(-c3ccc(OC)cc3)on2)C1(C)C	-26.5%[172 µM]	?	-9.2	-11.3%[87.6 µM]	-20.9%[138 µM]	-4.0%[87.6 µM]
Cc1ccccc1Nc1cnc2ccc(N3CCOCC3)nn12	56.2µM*	i	-16.2	10.1%[87.6 µM]	?	6.2%[87.6 µM]
COc1ccc(N2C(=O)CSC23CCN(C(=O)Nc2ccc(C)cc2)CC3)cc1	-10.2%	?	11.2	78.5%	?	3.0%
COc1cc(F)cc(-c2ccc(COc3ccc4c(cnn4CCC(=O)O)c3)cc2)c1	?	?	-13.1	3.3%[87.6 µM]	?	0.4%[87.6 µM]
COc1ccccc1CCC(=O)N1CCN(c2cc(-c3ccc(Cl)cc3)[nH]n2)CC1	?	i	4.7	-1.5%	31.6µM*	6.4%
CCOCCOC1CCN(C(=O)Nc2ccccc2)CC1	7.9%	i	3.8	48.6%	i	-1.2%[12.5 µM]
O=C(NCCc1ccccc1)N1CC(Oc2ccccc2-c2nc(-c3ccccc3)no2)C1	22.4µM*	?	16.5	-1.5%	28.2µM*	-25.2%
CCc1cnc(N2CCC(COc3ccc4c(cnn4CC[S+](C)(=O)[O-])c3)CC2)nc1	?	i	-11.8	-29.2%	-23.1%	-1.0%

Source: PubChem (National Center for Advancing Translational Sciences (NCATS))
